Compound activity from PubChem BioAssay.
This is a sample that favours compounds with a hit; in the whole collection about 7.8% have one here.
Marburg entry inh: Marburg virus entry inhibition. Marburg virus pseudotyped entry inhibition, cell reporter. Potency, µM (doses to about 37.8 µM), inactives show top-dose activity change, negative = inhibition, most hits filed as inhibitors. 300,000 compounds, 1.8% hits. AID 540276; calls by dose curve; tested in HEK293 cells; further: potency means the concentration at half of the fitted maximal effect
Vaccinia Venus: vaccinia inhibition (Venus reporter). Vaccinia virus Venus reporter expression, fluorescence. Potency, µM (highest dose often 36.5 µM), for the others: at the top dose activity change, negative = inhibition, actives largely listed as inhibitors. AID 720580. 330,000 compounds, 0.46% hits; calls by dose curve; tested in A549 cells; further: potency means the concentration at half of the fitted maximal effect; nearly all actives have a fitted effect of over 30% in size
HCMV inh: human cytomegalovirus inhibition | HFF cells, HCMV-luciferase reporter, 72 h; hits give low values | activity change, negative = inhibition, % at 57.5 µM | 410,000 compounds, 4.5% hits | AID 1259415; in the data active means activity change below about -60%; inconclusive means no clear call, values can overlap the other calls; inactive means above about -39%
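Compounds were evaluated in HFFs infected with an HCMV luciferase reporter virus (MOI 1 PFU/cell). Luciferase in lysates collected 72 h post infection served as the replication measure.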
HCV inhibitor: HCV inhibition | AID 651820 | 340,000 compounds, 3.4% hits | Potency, µM (doses to about 41.8 µM), inactives show at the top dose activity change, negative = inhibition, actives largely listed as inhibitors | Huh7.5.1 HCVcc-Cre infection, luciferase reporter, 44 h; active means well fitted inhibition curve with a large enough effect; inconclusive means small, poorly fitted or top-dose-only effect, or another doubt; inactive means no such curve, though single readings can be large or run the other way; further: potency means the concentration at half of the fitted maximal effect
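A cell-based infection assay in which seeded cells (1,000 per well) receive test compound after 4 h, are inoculated with HCVcc-Cre at approximately 0.5 moi, and are incubated 44 h before luminescence detection.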
Vaccinia mCherry: inhibitors of vaccinia virus infection (mCherry reporter signal); Vaccinia virus mCherry reporter infection, fluorescence; Potency, µM (top dose mostly 36.5 µM), for the others: at the highest dose activity change, negative = inhibition, actives largely listed as inhibitors; 310,000 compounds, 0.63% hits; calls by dose curve; tested in A549 cells; further: potency means the concentration at half of the fitted maximal effect; nearly all actives have a fitted effect of over 35% in size
LASV entry inh: Lassa virus entry inhibition; Lassa virus pseudotype entry inhibition, cell reporter; Potency, µM (highest dose often 37.9 µM), for inactives: at the highest dose activity change, negative = inhibition, actives largely listed as inhibitors; 300,000 compounds, 1.2% hits; calls by dose curve; tested in HEK293 cells; further: potency means the concentration at half of the fitted maximal effect; nearly all actives have a fitted effect of over 50% in size
* = called active by the depositor; i = inactive; ? = inconclusive; nt = not tested or not shown; [ ] = remark or other dose. On the % scale 0 is the no-effect control and ±100 the full control effect.

SMILES | Marburg entry inh | Vaccinia Venus | HCMV inh | HCV inhibitor | Vaccinia mCherry | LASV entry inh
CC(=O)Oc1ccc(-c2nc3cc(Cl)ccc3c(=O)o2)cc1 | 28.0%[46.1 µM] | 17.8% | -78.4* | 15.8% | -16.2% | 13.7%[46.1 µM]
COc1ccc(-c2ccc(SC)nn2)cc1 | ? | -5.2% | -18.9 | -11.3% | -5.7% | 3.55µM*
COc1ccc(N/C=C/C(=O)c2ccccc2)cc1 | nt | nt | 56.9 | -7.3% | nt | nt
Cc1[nH][nH]c(=O)c1C(c1ccc(-c2ccc(C(=O)O)cc2)o1)c1c(C)[nH][nH]c1=O | -20.5%[46.1 µM] | -0.2% | -61.8* | 9.4% | i | 15.2%
O=C(c1ccc(-c2cc3ccccc3oc2=O)cc1)N1CCN(c2ccc(Cl)cc2[N+](=O)[O-])CC1 | 2.8% | -20.8% | ? | 10µM* | i | -3.7%
COc1ccc(CNC(=O)Cc2ccc(NC(=O)N3CCSc4ncccc43)cc2)cc1 | nt | -11.6% | 0.0 | nt | -11.0% | -0.6%[46.1 µM]
Cc1cc(C)cc(Cn2ncc(Cl)c(Cl)c2=O)c1 | 11.2µM* | -1.8% | -84.1* | ? | -14.2% | ?
COCCCN1C(=O)c2[nH]nc(-c3ccccc3O)c2C1c1ccc(OCc2ccccc2)cc1 (stereo not drawn) | ? | -8.8%[7.34 µM] | -95.8* | nt | -11.3%[7.34 µM] | ?
NC(=O)c1ccccc1NC(=O)c1ccc(-c2ccc(Br)cc2)o1 | ? | -11.8% | 11.3 | nt | -9.5% | 17.2%[46.1 µM]
Cc1ncc(-c2ccc(F)cc2)c(C2CCCN(Cc3cccc(O)c3)C2)n1 (stereo not drawn) | nt | -13.7% | nt | nt | i | nt
CC(C)C[C@H]1C(=O)N2CCCC2[C@]2(O)O[C@](NC(=O)[C@@H]3C=C4c5cccc6[nH]c(Br)c(c56)C[C@H]4N(C)C3)(C(C)C)C(=O)N12 (stereo partly drawn) | 10µM* | nt | nt | nt | nt | nt
Cc1ccc(-c2cc(C(=O)Nc3cc(C)on3)c3ccccc3n2)c(C)c1 | -0.3% | -7.0% | -33.2 | -16.4% | -2.5% | -16.0%
O=C1COCc2ccc(-c3cccc(CO)c3)cc2N1CCc1ccccc1 | nt | nt | -3.6 | nt | nt | nt
CN1C[C@]2(CCN3CCCC(C)(C)[C@@H]32)c2ccccc21 | nt | nt | 17.6 | nt | nt | nt
Cc1ccc(C(=O)NCCc2nnc3n2CCN(Cc2cc(C)cc(C)c2)CC3)cc1 | nt | -10.0% | nt | nt | -14.1% | nt
CN(C(=O)COC(=O)c1ccccc1SCC(=O)N1CCCC1)c1ccccc1 | ? | -12.4% | -6.9 | 0.0% | -1.7% | -7.5%
CC#CCOC(=O)c1c(C)nc2sc3c(c2c1N)CC[C@@H](O)C3 | -37.7% | 3.55µM* | nt | nt | ? | nt
O=C(NN=C1C[C@@H](O)[C@H](O)[C@H]2[C@@H]3C(=O)N(C[C@@H]4CCCO4)C(=O)[C@@H]3CC[C@H]12)OCc1ccccc1 | ? | nt | nt | nt | nt | 1.7%[14.3 µM]
CCCOc1cccc(-c2cc(C(=O)N/N=C/c3cccnc3)c3ccccc3n2)c1 | ? | -1.7% | -83.2* | -12.6% | i | ?
Cc1ccc(-c2cc(-c3ccc(C)cc3)[n+](-c3ccc(C(=O)[O-])cc3)c(-c3ccc(C)cc3)c2)cc1 | nt | -12.1% | -17.0 | 2.51µM* | -12.6% | nt
Cc1oc(-c2ccccc2NC(=O)c2ccccc2)nc1CNC(=O)c1cccc(-n2cccn2)c1 | nt | 13.6% | nt | nt | -6.4% | nt
CN(C)CCN(C)Cc1c2ccccc2c(CN(C)CCN(C)C)c2ccccc12 | ? | -26.8% | ? | 3.98µM* | -12.5% | ?
Cc1ccc(NC(=S)N2CCN(Cc3ccc4c(c3)OCO4)CC2)c(C)c1 | 0.1% | -14.0% | ? | -13.0% | -7.1% | 22.4%
CCOc1ccc(C(=O)Nc2cc(-c3nc4ccccc4[nH]3)ccc2Cl)cc1[N+](=O)[O-] | 8.91µM* | ? | -85.3* | ? | -22.2% | ?
Cc1ccc(C(CNC(=O)Nc2ccc(Cl)cc2)N2CCN(C)CC2)cc1 (stereo not drawn) | ? | -19.5% | -20.6 | 12.6µM* | -24.8% | ?
SMILES | Marburg entry inh | Vaccinia Venus | HCMV inh | HCV inhibitor | Vaccinia mCherry | LASV entry inh
CCc1ccc2[nH]c(=O)c(CN(Cc3ccc4c(c3)OCO4)Cc3nnnn3C3CCCC3)cc2c1 | ? | ? | -4.1 | ? | ? | 8.2µM*
CN(C)c1nc(N/N=C/c2ccccc2O)nc(Nc2ccc(F)cc2)n1 | ? | ? | ? | ? | 7.94µM* | ?
CCn1c(SCc2cccc(F)c2)nc2c(c1=O)SCC2 | -23.0%[46.1 µM] | -7.8% | -60.5* | 12.3% | i | 14.8%
Cc1cc(/C=N/n2cnnc2)c(C)n1-c1ccc(OCc2ccccc2F)cc1 | ? | ? | -92.9* | ? | -20.5% | ?
O=C(Nc1ccc2oc(-c3ccccc3Cl)nc2c1)c1cncc(Br)c1 | ? | nt | -18.1 | 17.8µM* | nt | ?
COc1cc2cc(CN(Cc3nnnn3Cc3ccco3)C3CCCCC3)c(=O)[nH]c2cc1OC | ? | -16.9% | -21.8 | -6.7% | nt | -12.2%
Cc1ccc2nc(N3CCOCC3)c(C=O)cc2c1 | nt | nt | 17.1 | ? | nt | nt
O=C(Nc1ccccn1)c1onc2c1CCCC2 | ? | -13.7% | ? | 15.5% | i | 7.31µM*
COc1ccc(CCC(=O)NC2CC(=O)N(c3ccc(C)c(C)c3)C2)cc1 (stereo not drawn) | nt | -8.8%[7.34 µM] | 64.6 | nt | -3.8%[7.34 µM] | -3.9%[46.1 µM]
O=C(NC1CCCC1)c1ccc2nc(-c3ccco3)c(-c3ccco3)nc2c1 | ? | -23.7% | nt | ? | -15.5% | -20.9%
O=C(c1ccccc1O)N1N=C(C(F)(F)F)CC1(O)c1ccc([N+](=O)[O-])cc1 (stereo not drawn) | nt | nt | -101.6* | -8.2% | nt | nt
Cc1cc2c(cc1Cl)N(C(=O)Nc1ccc(Oc3cccnc3C)nc1)CC2 | ? | nt | nt | nt | nt | 11.6µM*
CN([C@@H](Cc1ccc(OS(=O)(=O)c2cccc3cnccc23)cc1)C(=O)N1CCN(c2ccccc2)CC1)S(=O)(=O)c1cccc2cnccc12 | ? | -10.7% | nt | 2.82µM* | -4.0% | ?
O=C1c2[nH]nc(-c3ccccc3O)c2C(c2cccc(Cl)c2)N1Cc1ccco1 (stereo not drawn) | 13µM* | nt | 13.6 | 12.6µM* | nt | ?
COc1ccc(OC)c(S(=O)(=O)N(C)CC(=O)N2CCN(c3cccc(Cl)c3)CC2)c1 | ? | -26.5% | -103.3* | -20.3% | nt | -7.8%
COc1ccc([N+](=O)[O-])cc1NC(=O)CSc1nc(C)cc(C)n1 | ? | -2.1% | ? | ? | -19.0% | -9.3%
CCOC(=O)c1cc(-c2ccc(OC)c(S(=O)(=O)NC3CCCCC3)c2)on1 | nt | -8.0% | -69.5* | nt | -7.3% | 29.2%[46.1 µM]
CC(=O)c1cn(CCCOc2ccccc2)c2ccccc12 | nt | -25.6% | -12.6 | 7.08µM* | i | nt
O=[N+]([O-])c1ccc(N2CCOCC2)c2cccnc12 | nt | -27.6% | 4.8 | -4.3% | -14.0% | nt
CN(Cc1cccc(Cl)c1Cl)C(=O)c1ccccc1SCC(=O)N1CCCC1 | ? | -18.8% | -5.3 | 22.4µM* | -22.8% | -23.2%
Cc1ccc(C)c(NC(=O)CSc2nnc(-c3cc4occc4n3C)n2-c2ccccc2C)c1 | nt | -23.8% | -38.2 | nt | -22.7% | ?
COc1ccc(-c2nc3scc(CCNS(=O)(=O)c4ccc(Oc5ccccc5)cc4)n3n2)cc1 | nt | -21.0% | -27.5 | nt | -14.7% | 14.1%[46.1 µM]
Clc1ccc2c(NCc3ccccn3)ccnc2c1 | nt | nt | -72.1* | ? | nt | nt
Cc1cc(C)c(S(=O)(=O)Nc2ccccc2-c2ccccc2)c(C)c1 | ? | -18.4% | -78.6* | ? | -12.4% | ?
CCCN1C(=O)C2(c3ccccc31)c1c(oc3ccc(F)cc3c1=O)C(=O)N2CCCOC(C)C (stereo not drawn) | 14.5%[46.1 µM] | -10.9% | -16.6 | nt | -8.5% | 1.2%[46.1 µM]
Cc1ccc(S(=O)(=O)CCC(=O)Nc2cc(C)on2)cc1 | nt | -12.7% | -0.1 | nt | -3.9% | nt
CC(C)(C)OC(=O)N/N=C\c1cccnc1 | 20.1%[46.1 µM] | -10.4% | -10.9 | -3.8% | -7.7% | 12.9%
